Calls of active or inactive are those of the source. Unless noted, no rule for the calls is given here.
Experiments:
[1] = tested on: Wnt5a (protein binding on small-molecule microarray); assay: small molecules binding Wnt5a protein – biophysical, small-molecule microarray, 635/667 nm fluorescence, primary screen (AID 1142); settings: 635 nm fluorescence, higher = more signal;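 also: fluorescence read at 667 nm with signal to noise per printed feature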
[2] = ATP-based viability of Huh7 replicon cells – cell-based, CellTiter-Glo luminescence, basal, 48 h, cytotoxicity control for HCV replication inhibitor project, primary screen (AID 1143); settings: higher = more signal, called active from +8 up or from −8 down;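 also: Huh7 hepatoma cells carrying a hepatitis C replication reporter with no stimulus; test concentration not given here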
[3] = Pseudomonas biofilm growth suppression – PAO1 strain, BacTiter-Glo luminescence, LB-PBS, primary screen (AID 1144); settings: P. aeruginosa PAO1 biofilm, 12 h, higher = more signal
[4] = basal CRE-LacZ reporter activity in PC12 – cell-based, unstimulated, primary screen (AID 1145); settings: no forskolin, luminescence, 4.5 h, higher = more signal, called active from +8 up or from −8 down
[5] = forskolin-driven CRE-LacZ activity in PC12 – cell-based, CRE-LacZ reporter, forskolin-stimulated, primary screen (AID 1146); settings: luminescence, 4.5 h, higher = more signal, called active from +8 up or from −8 down;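 also: PC12 cells with 6xCRE LacZ reporter stimulated by forskolin 10 µM; beta-galactosidase reporter signal reflecting CREB driven transcription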
[6] = molecular target: Streptavidin (Streptomyces avidinii) (UniProt P22629); assay: compounds binding control protein streptavidin – biophysical, small-molecule microarray, 635/667 nm fluorescence, artefact control for SMM compound annotation, primary screen (AID 1147); settings: higher = more signal;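 also: signal reflects streptavidin binding to arrayed compounds as a control protein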
[7] = probe aInhba binding on compound microarray – biochemical, small-molecule microarray, 635/667 nm fluorescence, primary screen (AID 1148); settings: higher = more signal;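 also: score merges 667nm spot fluorescence with signal-to-noise for antibody binding to printed compounds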
Torsin-1A (Homo sapiens) [8] = molecular target: Torsin-1A (Homo sapiens) (UniProt O14656); assay: TOR1A wild-type binding on microarray – cell lysate, small-molecule microarray, lysate, 635/667 nm, primary screen (AID 1149); settings: COS7 hTOR1A-WT lysate, 635 nm fluorescence, higher = more signal
Torsin-1A (Homo sapiens) [9] = molecular target: Torsin-1A (Homo sapiens) (UniProt O14656); assay: torsin A mutant lysate binding on microarrays – cell lysate, small-molecule microarray, COS7 lysate, 635/667 nm fluorescence, primary screen (AID 1150); settings: COS7 hTOR1A mutant lysate, 635 nm fluorescence, higher = more signal;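 also: score pools 667 nm emission and signal to noise measuring lysate protein binding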
[10] = tested on: Sonic hedgehog protein (Shh); assay: Sonic hedgehog microarray binding compounds – biochemical, small-molecule microarray, 635/667 nm fluorescence, primary screen (AID 1151); settings: 635 nm fluorescence, higher = more signal;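 also: Shh protein binding to compounds spotted on small-molecule microarray slides; score combines spot fluorescence intensity with signal-to-noise across triplicate slides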
[11] = optical density shifts of acrAB sulA E. coli – strain DRC41, OD650, 48 h, E. coli filamentation inducer project, primary screen (AID 1152); settings: higher = more signal, called active from +8 up or from −8 down;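 also: E. coli MC1000 strain DRC41 lacking acrAB efflux pump and sulA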
[12] = probe aLefty1 binding on compound microarray – biochemical, small-molecule microarray, 635/667 nm fluorescence, primary screen (AID 1153); settings: higher = more signal;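 also: score merges spot fluorescence with signal-to-noise ratio from the scanned slide images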
[13] = plasmodial surface anion channel blockers, osmotic lysis – cell-based, P. falciparum Indochina, OD700, 1 h, primary screen (AID 1154); settings: P. falciparum Indochina infected RBC osmotic lysis, higher = more signal, called active from +8 up or from −8 down
[14] = plasmodial surface anion channel blockers, osmotic lysis – cell-based, P. falciparum Indochina, OD700, 2 h, primary screen (AID 1155);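 also: lysis reports solute entry through the parasite surface anion channel PSAC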; settings: P. falciparum Indochina infected erythrocytes, higher = more signal, called active from +8 up or from −8 down
[15] = changes in parasitized red cell lysis, either direction – P. falciparum Indochina, OD700, 3 h, PSAC antagonist project, primary screen (AID 1156); settings: P. falciparum-infected erythrocytes, osmotic lysis, higher = more signal, called active from +8 up or from −8 down
[16] = plasmodial surface anion channel blockers, osmotic lysis – cell-based, P. falciparum Indochina, OD700, 18 h, primary screen (AID 1157); settings: P. falciparum Indochina infected erythrocytes, osmotic lysis OD700, 18 h; higher = more signal, called active from +8 up or from −8 down
[17] = S6 kinase pathway phospho-S6 level changes – cell-based, A549, cytoblot, luminescence, serum-stimulated, primary screen (AID 1158); settings: 5 h, higher = more signal;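 also: serum-stimulated A549 lung adenocarcinoma cells; signal is phosphorylated S6 detected by cytoblot immunostaining with HRP secondary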
[18] = molecular target: NADPH oxidase 2 (Homo sapiens) (UniProt P04839); assay: compounds shifting NOX2 Amplex Red fluorescence – cell-based, HEK293-NOX2, PMA-stimulated, NOX inhibitor project, primary screen (AID 1159); settings: 45 min, higher = more signal, called active from +8 up or from −8 down; also: test concentration not given here
[19] = molecular target: NADPH oxidase 4 (Homo sapiens) (UniProt Q9NPH5); assay: compounds shifting NOX4 Amplex Red fluorescence – cell-based, HEK293-NOX4, tetracycline-induced, NOX inhibitor project, primary screen (AID 1160); settings: HEK293-NOX4, Amplex Red H2O2 fluorescence, 45 min; higher = more signal, called active from +8 up or from −8 down
[20] = molecular target: NADPH oxidase 5 (Homo sapiens) (UniProt Q96PH1); assay: compounds shifting NOX5 Amplex Red fluorescence – cell-based, HEK293-NOX5, NOX inhibitor project, primary screen (AID 1161); settings: HEK293-NOX5, ionomycin, 45 min, higher = more signal
NADPH oxidase 5 (Homo sapiens), sequence (Q96PH1 whole entry, looked up): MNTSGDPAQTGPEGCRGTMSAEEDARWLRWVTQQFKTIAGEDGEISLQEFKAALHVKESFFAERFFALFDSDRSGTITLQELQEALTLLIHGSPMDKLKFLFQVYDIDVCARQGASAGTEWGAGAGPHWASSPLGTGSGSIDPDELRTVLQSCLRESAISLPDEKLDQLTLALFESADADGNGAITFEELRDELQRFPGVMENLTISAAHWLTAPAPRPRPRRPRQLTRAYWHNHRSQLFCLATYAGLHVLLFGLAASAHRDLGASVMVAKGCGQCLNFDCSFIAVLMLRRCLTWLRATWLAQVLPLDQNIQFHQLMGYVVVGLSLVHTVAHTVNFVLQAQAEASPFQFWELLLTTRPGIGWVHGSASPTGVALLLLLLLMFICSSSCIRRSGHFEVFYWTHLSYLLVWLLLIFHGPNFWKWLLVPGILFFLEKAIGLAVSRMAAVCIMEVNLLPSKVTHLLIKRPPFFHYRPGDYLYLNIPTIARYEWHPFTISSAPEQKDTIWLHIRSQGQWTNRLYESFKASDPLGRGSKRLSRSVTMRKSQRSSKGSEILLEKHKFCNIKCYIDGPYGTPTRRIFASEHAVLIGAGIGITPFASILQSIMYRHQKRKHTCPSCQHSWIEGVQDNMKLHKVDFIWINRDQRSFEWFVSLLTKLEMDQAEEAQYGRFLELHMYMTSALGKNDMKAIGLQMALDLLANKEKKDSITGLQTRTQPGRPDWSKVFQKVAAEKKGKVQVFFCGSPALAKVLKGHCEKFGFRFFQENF

Streptavidin (Streptomyces avidinii), sequence (P22629 whole entry, looked up): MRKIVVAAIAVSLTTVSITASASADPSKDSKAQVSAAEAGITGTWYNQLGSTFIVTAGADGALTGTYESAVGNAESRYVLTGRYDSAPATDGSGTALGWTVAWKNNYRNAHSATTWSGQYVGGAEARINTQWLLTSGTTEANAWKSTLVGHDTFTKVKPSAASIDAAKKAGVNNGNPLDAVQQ
NADPH oxidase 4 (Homo sapiens), sequence (Q9NPH5 whole entry, looked up): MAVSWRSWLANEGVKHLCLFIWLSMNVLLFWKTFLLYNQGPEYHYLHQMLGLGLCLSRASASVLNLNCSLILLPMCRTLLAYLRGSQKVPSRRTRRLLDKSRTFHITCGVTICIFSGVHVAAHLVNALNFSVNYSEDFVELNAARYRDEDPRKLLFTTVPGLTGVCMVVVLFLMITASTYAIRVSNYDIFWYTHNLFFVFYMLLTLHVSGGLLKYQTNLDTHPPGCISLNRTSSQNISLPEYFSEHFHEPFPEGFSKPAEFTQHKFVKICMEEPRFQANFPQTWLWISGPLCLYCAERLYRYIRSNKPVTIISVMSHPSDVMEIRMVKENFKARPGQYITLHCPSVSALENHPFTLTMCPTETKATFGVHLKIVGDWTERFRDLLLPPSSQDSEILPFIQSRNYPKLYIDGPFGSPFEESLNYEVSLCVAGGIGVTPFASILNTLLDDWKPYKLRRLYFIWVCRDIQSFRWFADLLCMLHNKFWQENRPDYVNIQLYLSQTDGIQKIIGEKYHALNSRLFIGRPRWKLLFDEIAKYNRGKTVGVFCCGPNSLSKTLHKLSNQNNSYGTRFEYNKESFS
NADPH oxidase 2 (Homo sapiens), sequence (P04839 whole entry, looked up): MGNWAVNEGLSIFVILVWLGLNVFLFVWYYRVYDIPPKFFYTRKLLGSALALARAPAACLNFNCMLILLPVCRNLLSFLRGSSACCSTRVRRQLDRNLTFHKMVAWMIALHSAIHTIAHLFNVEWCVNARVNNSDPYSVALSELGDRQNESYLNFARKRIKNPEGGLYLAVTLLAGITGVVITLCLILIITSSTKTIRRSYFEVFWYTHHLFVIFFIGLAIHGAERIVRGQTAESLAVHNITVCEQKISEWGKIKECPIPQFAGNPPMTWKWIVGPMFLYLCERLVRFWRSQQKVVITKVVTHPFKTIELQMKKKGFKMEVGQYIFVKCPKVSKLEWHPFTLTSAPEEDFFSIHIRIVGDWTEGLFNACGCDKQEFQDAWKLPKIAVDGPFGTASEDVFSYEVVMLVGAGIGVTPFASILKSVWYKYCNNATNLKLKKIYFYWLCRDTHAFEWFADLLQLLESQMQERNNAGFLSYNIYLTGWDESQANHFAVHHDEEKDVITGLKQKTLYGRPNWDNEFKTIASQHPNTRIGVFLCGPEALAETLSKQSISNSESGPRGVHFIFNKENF
Torsin-1A (Homo sapiens), sequence (O14656 whole entry, looked up): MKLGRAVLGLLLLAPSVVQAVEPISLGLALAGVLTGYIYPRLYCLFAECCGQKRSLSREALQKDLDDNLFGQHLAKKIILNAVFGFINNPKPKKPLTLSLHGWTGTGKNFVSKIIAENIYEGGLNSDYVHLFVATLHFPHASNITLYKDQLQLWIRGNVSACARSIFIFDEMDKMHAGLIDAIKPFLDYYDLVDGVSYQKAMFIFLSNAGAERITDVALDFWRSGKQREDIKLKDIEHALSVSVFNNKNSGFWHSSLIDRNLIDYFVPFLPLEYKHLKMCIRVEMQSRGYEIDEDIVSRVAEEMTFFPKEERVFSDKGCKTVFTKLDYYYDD

Compound	composite z-score [1]	z-score [2]	z-score [3]	z-score [4]	z-score [5]	composite z-score [6]	composite z-score [7]	composite z-score (Torsin-1A (Homo sapiens) [8])	composite z-score (Torsin-1A (Homo sapiens) [9])	composite z-score [10]	z-score [11]	composite z-score [12]	z-score [13]	z-score [14]	z-score [15]	z-score [16]	z-score [17]	z-score [18]	z-score [19]	z-score [20]
COCCOC(=O)N1C(=O)[C@@]2(c3cc(C#CCC(C(=O)OC)C(=O)OC)ccc31)[C@H](C(N)=O)[C@H]1C(=O)O[C@H](c3ccccc3)[C@H](c3ccccc3)N1[C@@H]2c1ccc(OCCO)cc1	0.787	-2.89 (inactive)	-0.224 (inactive)	0.478 (inactive)	-0.372 (inactive)	0.528	0.105	0.704	0.643	1.07	-0.886 (inactive)	0.146	28.9 (active)	16.1 (active)	-1.71 (inactive)	2.01 (inactive)	-0.275	1.75 (inactive)	1.24 (inactive)	0.515
N#Cc1ccc(C(O)C2C=CC3C(=O)NC(=O)C3N2Nc2ccccn2)cc1 (stereo not given)	-0.0926	-0.0103 (inactive)	-1.11 (inactive)	0.243 (inactive)	-0.345 (inactive)	0.126	-0.0427	0.166	0.241	-0.301	0.261 (inactive)	0.0341	0.104 (inactive)	-0.88 (inactive)	-0.138 (inactive)	-1.01 (inactive)	-0.0329	-1.73 (inactive)	-2.92 (inactive)	-1.67
NCCCC[C@@H]1NC(=O)[C@H]2C[C@@H](C(=O)NCc3ccc(F)cc3)[C@@H](c3ccc(O)cc3)N2C1=O	-0.0979	0.12 (inactive)	-0.0714 (inactive)	0.143 (inactive)	0.421 (inactive)	0.829	0.0963	1.18	2.58	1.11	-0.495 (inactive)	0.954	2.55 (inactive)	0.724 (inactive)	-3.15 (inactive)	0.302 (inactive)	-0.516	0.903 (inactive)	0.941 (inactive)	0.993
[N-]=[N+]=NCc1ccccc1[C@H]1OC(c2ccc(OCCCO)cc2)=N[C@@]1(Cc1ccccc1)C(=O)N1CCOCC1	0.896	-3.73 (inactive)	-0.78 (inactive)	2.02 (inactive)	-0.227 (inactive)	1.08	0.355	1.47	1.17	-0.346	-0.686 (inactive)	0.321	28.8 (active)	25.7 (active)	2.96 (inactive)	2.24 (inactive)	0.692	-0.0281 (inactive)	0.154 (inactive)	-0.526
CCCCC(=C=CC[C@H](O)c1ccc(OCCO)cc1)C[C@H](O)c1ccccn1	0.259	-0.671 (inactive)	0.229 (inactive)	5.13 (inactive)	-0.533 (inactive)	-0.319	0.0398	0.215	1.58	1.17	0.558 (inactive)	-0.0536	15.4 (active)	2.3 (inactive)	1.11 (inactive)	1.07 (inactive)	0.433	1.26 (inactive)	0.364 (inactive)	-1.34
C=C(CC1([C@@H](NP(=O)(c2ccccc2)c2ccccc2)[C@H]2C[C@@H]2CCN(C(=O)OCC)S(=O)(=O)c2ccc(C)cc2)CC1)c1ccccc1	0.302	-3.37 (inactive)	0.83 (inactive)	-0.196 (inactive)	0.108 (inactive)	1.27	0.199	-0.423	0.0999	-1.18	-1.42 (inactive)	0.723	2.02 (inactive)	0.939 (inactive)	2.36 (inactive)	1.28 (inactive)	0.603	0.464 (inactive)	-1.66 (inactive)	-3.34
COc1ccccc1CN1C(=O)c2ccccc2[C@](Cc2ccccc2I)(C(=O)NCCCN(C)C)[C@@H]1c1ccc(CO)cc1	0.168	-5.84 (inactive)	0.777 (inactive)	3.31 (inactive)	5.18 (inactive)	0.956	-0.187	-0.26	0.409	0.814	-6.9 (inactive)	-0.275	2.8 (inactive)	-0.551 (inactive)	-5.31 (inactive)	-0.379 (inactive)	-2.54	-10.2 (active)	-4.81 (inactive)	-4.8
CCOC(=O)C[C@H]1[C@H](OC(=O)c2ccc(C(=O)c3ccccc3)cc2)[C@@H](NC(=O)c2ccc3ccccc3c2)c2cc(OCCCO)ccc2N1C(=O)c1ccc2ccccc2n1	0.289	0.311 (inactive)	-0.0217 (inactive)	-0.244 (inactive)	-0.643 (inactive)	0.129	-0.0774	0.182	0.819	0.94	1.86 (inactive)	0.23	6.29 (inactive)	1.32 (inactive)	-0.0906 (inactive)	0.728 (inactive)	0.154	0.412 (inactive)	0.0963 (inactive)	1.66
